Measurements: the supplement of paper PMC10849652
The full data set covers some 8,800 targets. This sample favours those with a hit. About 0.5% of all pairs of compound and target were hits. Unmarked numbers belong to inactive results.

Columns and labels:
Assay in all cases: log2 fold change, soluble protein after heating vs DMSO (PISA); higher = thermal stabilisation; K562 lysate, 10 uM; active = over 0.2 and 3.5 SD of the protein, either way, in both replicates (recomputed)
alvocidib = compound: CN1CC[C@H](c2c(O)cc(O)c3c(=O)cc(-c4ccccc4Cl)oc23)[C@H](O)C1 [alvocidib]
Outline: (§1)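 To prepare the extract, K562 pellets were dounce-homogenised in PBS pH 7.4 with 1 mM MgCl2, giving crude material at 1 mg/mL protein. This was treated with 10 μM compound for 30 min, then heated in aliquots for 3 min over 48°C-58°C before pooling and addition of NP-40 to 0.5% at 4°C. Centrifugation at 21,000xg for 90 min left soluble protein in the supernatant, which TMTpro 16plex LC-MS/MS quantified with equalised channel sums. Results are log-two fold changes in thermal stability compared with solvent controls, from duplicates.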

Tubastatin A = compound: CN1CCc2c(c3ccccc3n2Cc2ccc(C(=O)NO)cc2)C1 [Tubastatin A]
Outline: as §1

[1] = compound: CNC(=O)C1=CC=CC=C1NC2=NC(=NC=C2Cl)NC3=C(C=C(C=C3)N4CCOCC4)OC
Outline: as §1

defactinib = compound: CNC(=O)c1ccc(Nc2ncc(C(F)(F)F)c(NCc3nccnc3N(C)S(C)(=O)=O)n2)cc1 [defactinib]
Outline: as §1

[2] = compound: CNc1nc(-c2ccc3c(N)n[nH]c3c2)cc(N2C[C@@H](C(=O)NC3CCCCC3)CC[C@H]2C)n1
Outline: as §1

encorafenib = compound: COC(=O)N[C@@H](C)CNc1nccc(-c2cn(C(C)C)nc2-c2cc(Cl)cc(NS(C)(=O)=O)c2F)n1 [encorafenib]
Outline: as §1

[3] = compound: COC(=O)[C@H](CCSC)NC(=O)C1=C(C=C(C=C1)NC[C@H](CS)N)C2=CC=CC=C2
Outline: as §1

alisertib = compound: COc1cc(Nc2ncc3c(n2)-c2ccc(Cl)cc2C(c2c(F)cccc2OC)=NC3)ccc1C(=O)O [alisertib]
Outline: as §1

[4] = compound: COc1cc2nc(-c3cc(F)ccc3O)nc(N[C@@H]3CNC[C@H]3C(C)(C)O)c2cc1OC
Outline: as §1

gefitinib = compound: COc1cc2ncnc(Nc3ccc(F)c(Cl)c3)c2cc1OCCCN1CCOCC1 [gefitinib]
Outline: as §1

lapatinib = compound: CS(=O)(=O)CCNCc1ccc(-c2ccc3ncnc(Nc4ccc(OCc5cccc(F)c5)c(Cl)c4)c3c2)o1 [lapatinib]
Outline: as §1

pictilisib = compound: CS(=O)(=O)N1CCN(Cc2cc3nc(-c4cccc5[nH]ncc45)nc(N4CCOCC4)c3s2)CC1 [pictilisib]
Outline: as §1

crizotinib = compound: C[C@@H](Oc1cc(-c2cnn(C3CCNCC3)c2)cnc1N)c1c(Cl)ccc(F)c1Cl [crizotinib]
Outline: as §1

[5] = compound: C[C@H](C1=CC=C(C=C1)C(=O)NC2=C3C=CNC3=NC=C2)N
Outline: as §1

duvelisib = compound: C[C@H](Nc1ncnc2nc[nH]c12)c1cc2cccc(Cl)c2c(=O)n1-c1ccccc1 [duvelisib]
Outline: as §1

gandotinib = compound: Cc1cc(Nc2cc(CN3CCOCC3)c3nc(C)c(Cc4ccc(Cl)cc4F)n3n2)n[nH]1 [gandotinib]
Outline: as §1

tozasertib = compound: Cc1cc(Nc2cc(N3CCN(C)CC3)nc(Sc3ccc(NC(=O)C4CC4)cc3)n2)n[nH]1 [tozasertib]
Outline: as §1

doramapimod = compound: Cc1ccc(-n2nc(C(C)(C)C)cc2NC(=O)Nc2ccc(OCCN3CCOCC3)c3ccccc23)cc1 [doramapimod]
Outline: as §1

bafetinib = compound: Cc1ccc(NC(=O)c2ccc(CN3CC[C@H](N(C)C)C3)c(C(F)(F)F)c2)cc1Nc1nccc(-c2cncnc2)n1 [bafetinib]
Outline: as §1

[6] = compound: Cc1cccc(CC(=O)N2CCc3c2ccc(-c2cn(C)c4ncnc(N)c24)c3F)n1
Outline: as §1

UniProt O95067, sequence (O95067 whole entry, looked up): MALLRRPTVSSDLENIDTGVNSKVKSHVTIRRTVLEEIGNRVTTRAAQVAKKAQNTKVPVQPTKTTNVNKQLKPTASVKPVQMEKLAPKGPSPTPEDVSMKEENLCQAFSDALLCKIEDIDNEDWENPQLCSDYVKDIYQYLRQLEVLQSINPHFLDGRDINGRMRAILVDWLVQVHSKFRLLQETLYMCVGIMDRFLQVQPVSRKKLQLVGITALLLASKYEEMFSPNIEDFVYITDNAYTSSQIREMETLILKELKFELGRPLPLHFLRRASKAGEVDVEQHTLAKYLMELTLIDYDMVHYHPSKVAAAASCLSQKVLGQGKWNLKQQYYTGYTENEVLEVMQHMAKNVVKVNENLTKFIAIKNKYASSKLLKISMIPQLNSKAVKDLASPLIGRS
UniProt Q6P4E1, sequence (Q6P4E1 whole entry, looked up): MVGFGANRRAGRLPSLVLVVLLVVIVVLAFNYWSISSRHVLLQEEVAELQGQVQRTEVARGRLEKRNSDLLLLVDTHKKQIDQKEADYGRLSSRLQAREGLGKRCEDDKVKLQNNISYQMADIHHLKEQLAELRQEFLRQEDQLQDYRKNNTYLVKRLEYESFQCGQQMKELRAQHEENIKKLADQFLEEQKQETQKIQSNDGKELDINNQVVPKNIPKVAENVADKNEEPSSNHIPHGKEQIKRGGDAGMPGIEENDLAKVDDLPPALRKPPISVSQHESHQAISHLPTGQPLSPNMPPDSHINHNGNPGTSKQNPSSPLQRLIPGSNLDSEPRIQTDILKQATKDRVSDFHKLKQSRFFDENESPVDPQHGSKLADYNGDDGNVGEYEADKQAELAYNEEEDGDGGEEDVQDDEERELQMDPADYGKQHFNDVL
UniProt O95429, sequence (O95429 whole entry, looked up): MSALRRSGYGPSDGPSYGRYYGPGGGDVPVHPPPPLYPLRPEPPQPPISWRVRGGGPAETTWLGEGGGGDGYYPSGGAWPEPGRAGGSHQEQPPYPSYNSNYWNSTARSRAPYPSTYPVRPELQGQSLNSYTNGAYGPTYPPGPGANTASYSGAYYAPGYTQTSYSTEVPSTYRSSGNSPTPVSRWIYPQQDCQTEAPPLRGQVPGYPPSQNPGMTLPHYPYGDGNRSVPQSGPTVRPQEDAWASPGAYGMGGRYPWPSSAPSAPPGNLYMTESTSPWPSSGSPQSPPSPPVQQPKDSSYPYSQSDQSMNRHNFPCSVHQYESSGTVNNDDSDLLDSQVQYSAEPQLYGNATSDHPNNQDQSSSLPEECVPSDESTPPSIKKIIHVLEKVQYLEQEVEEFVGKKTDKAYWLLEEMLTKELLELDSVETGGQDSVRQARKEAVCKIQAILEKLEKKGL
UniProt P01024, sequence (P01024 whole entry, looked up): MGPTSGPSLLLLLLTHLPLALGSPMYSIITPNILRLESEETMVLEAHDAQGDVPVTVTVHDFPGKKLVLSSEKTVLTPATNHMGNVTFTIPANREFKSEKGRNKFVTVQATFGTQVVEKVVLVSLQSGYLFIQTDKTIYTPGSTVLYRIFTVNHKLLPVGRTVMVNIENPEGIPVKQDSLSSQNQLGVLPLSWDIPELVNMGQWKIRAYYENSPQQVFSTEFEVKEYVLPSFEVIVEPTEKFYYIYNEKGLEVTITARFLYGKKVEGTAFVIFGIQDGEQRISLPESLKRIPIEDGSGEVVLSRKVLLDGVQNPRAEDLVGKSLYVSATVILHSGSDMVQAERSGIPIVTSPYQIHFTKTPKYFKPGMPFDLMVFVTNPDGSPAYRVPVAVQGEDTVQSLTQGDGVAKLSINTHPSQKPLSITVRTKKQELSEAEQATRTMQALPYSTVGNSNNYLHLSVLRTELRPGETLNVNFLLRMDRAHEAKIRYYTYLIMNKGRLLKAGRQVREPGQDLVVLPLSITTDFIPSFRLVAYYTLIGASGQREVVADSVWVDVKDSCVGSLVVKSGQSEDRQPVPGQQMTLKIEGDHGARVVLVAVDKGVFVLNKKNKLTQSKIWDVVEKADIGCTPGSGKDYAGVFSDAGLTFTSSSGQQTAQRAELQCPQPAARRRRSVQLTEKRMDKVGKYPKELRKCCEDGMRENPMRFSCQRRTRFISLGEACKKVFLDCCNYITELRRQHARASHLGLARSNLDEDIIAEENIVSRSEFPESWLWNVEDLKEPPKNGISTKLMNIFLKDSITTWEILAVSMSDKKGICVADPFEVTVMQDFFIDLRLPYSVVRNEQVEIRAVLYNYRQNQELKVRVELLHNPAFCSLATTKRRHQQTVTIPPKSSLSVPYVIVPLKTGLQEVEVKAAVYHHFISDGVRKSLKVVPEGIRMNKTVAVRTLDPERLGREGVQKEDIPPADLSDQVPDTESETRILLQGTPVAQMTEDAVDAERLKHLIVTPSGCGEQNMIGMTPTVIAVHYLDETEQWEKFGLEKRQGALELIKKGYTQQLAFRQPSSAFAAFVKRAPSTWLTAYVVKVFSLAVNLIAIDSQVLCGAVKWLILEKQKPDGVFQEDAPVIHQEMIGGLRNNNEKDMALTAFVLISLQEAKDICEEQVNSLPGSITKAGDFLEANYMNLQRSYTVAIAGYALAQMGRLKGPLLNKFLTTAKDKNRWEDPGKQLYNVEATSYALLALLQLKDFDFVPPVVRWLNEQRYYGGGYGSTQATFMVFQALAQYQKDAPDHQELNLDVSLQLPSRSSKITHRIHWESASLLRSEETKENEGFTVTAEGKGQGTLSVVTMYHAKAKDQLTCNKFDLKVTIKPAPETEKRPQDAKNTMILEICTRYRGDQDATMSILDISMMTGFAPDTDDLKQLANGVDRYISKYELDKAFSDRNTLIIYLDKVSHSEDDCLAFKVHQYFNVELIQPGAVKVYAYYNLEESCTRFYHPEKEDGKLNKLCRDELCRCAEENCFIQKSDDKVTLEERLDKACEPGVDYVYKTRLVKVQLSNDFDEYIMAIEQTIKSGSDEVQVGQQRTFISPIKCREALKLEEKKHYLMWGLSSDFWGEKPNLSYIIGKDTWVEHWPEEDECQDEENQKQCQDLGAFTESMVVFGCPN
UniProt P55211, sequence (P55211 whole entry, looked up): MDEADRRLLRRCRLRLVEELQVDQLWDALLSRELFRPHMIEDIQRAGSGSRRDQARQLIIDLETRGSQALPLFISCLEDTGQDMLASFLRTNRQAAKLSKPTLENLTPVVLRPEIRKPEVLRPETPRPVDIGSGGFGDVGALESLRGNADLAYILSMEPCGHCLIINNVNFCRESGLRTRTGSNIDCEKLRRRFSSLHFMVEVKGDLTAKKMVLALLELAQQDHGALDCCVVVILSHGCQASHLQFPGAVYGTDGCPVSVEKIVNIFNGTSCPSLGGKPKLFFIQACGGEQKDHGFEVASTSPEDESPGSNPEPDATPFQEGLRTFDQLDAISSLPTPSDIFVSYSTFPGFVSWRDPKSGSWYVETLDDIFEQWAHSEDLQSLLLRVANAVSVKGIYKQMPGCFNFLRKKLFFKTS
UniProt O75081, sequence (O75081 whole entry, looked up): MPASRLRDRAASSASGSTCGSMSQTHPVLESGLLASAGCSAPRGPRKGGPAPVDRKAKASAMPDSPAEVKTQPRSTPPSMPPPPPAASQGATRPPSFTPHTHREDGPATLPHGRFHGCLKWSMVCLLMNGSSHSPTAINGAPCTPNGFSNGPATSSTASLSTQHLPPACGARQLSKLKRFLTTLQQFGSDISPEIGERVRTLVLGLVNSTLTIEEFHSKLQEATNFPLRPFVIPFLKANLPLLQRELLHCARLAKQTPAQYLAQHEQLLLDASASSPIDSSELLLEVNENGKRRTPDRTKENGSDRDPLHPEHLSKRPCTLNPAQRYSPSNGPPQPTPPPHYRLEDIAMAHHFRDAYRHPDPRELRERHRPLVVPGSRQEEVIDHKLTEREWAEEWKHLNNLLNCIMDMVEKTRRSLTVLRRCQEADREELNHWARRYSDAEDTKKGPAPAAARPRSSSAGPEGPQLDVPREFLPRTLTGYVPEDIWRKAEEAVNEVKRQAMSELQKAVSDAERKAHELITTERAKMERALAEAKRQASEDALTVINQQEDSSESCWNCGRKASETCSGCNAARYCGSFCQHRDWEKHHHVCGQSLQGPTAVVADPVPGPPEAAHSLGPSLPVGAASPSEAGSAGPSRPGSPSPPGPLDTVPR
UniProt Q13042, sequence (Q13042 whole entry, looked up): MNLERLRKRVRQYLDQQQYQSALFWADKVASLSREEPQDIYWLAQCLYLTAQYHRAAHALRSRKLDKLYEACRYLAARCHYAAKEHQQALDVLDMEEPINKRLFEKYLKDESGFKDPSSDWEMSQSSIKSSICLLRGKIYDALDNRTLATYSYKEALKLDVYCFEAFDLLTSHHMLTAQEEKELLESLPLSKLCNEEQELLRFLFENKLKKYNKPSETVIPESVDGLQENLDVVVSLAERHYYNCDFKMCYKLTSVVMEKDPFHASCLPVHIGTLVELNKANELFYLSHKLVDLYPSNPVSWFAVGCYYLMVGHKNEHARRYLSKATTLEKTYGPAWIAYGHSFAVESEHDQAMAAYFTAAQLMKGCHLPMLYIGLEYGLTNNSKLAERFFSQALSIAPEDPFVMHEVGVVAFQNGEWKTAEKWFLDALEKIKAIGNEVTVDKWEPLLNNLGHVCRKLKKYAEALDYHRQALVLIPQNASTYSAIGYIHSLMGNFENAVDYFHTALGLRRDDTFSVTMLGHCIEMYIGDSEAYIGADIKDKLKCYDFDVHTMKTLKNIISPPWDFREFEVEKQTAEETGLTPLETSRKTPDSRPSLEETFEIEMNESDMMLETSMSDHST
UniProt Q8ND76, sequence (Q8ND76 whole entry, looked up): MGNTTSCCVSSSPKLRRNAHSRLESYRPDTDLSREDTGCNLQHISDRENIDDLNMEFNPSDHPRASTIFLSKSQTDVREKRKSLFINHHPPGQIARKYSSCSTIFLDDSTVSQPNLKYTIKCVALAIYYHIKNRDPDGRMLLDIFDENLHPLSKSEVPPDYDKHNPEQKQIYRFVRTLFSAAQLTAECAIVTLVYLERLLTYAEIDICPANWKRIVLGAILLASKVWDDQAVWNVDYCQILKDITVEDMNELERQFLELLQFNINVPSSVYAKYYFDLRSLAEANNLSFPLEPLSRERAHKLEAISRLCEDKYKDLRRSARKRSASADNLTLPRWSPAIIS

Target | log2 fold change (alvocidib) | log2 fold change (Tubastatin A) | log2 fold change [1] | log2 fold change (defactinib) | log2 fold change [2] | log2 fold change (encorafenib) | log2 fold change [3] | log2 fold change (alisertib) | log2 fold change [4] | log2 fold change (gefitinib) | log2 fold change (lapatinib) | log2 fold change (pictilisib) | log2 fold change (crizotinib) | log2 fold change [5] | log2 fold change (duvelisib) | log2 fold change (gandotinib) | log2 fold change (tozasertib) | log2 fold change (doramapimod) | log2 fold change (bafetinib) | log2 fold change [6]
CCNB2 (UniProt O95067) | 0.046 | 0.027 | 0.028 | -0.044 | 0 | 0.039 | 0.032 | -0.076 | 0.031 | 0.084 | -0.048 | -0.091 | -0.018 | -0.016 | 0.032 | -0.108 | 0.023 | 0.009 | -0.035 | 0.068
CARNMT1 (UniProt Q8N4J0) | -0.167 | 0.045 | -0.021 | -0.03 | -0.021 | 0.051 | 0.015 | -0.022 | 0.026 | 0.009 | 0.01 | -0.029 | -0.131 | -0.354 (active) | 0.018 | 0.038 | -0.04 | 0.01 | -0.078 | 0.181
C3 (UniProt P01024) | -0.027 | 0.051 | 0.041 | 0.01 | 0.008 | 0 | 0.054 | -0.031 | -0.005 | 0.05 | 0.011 | -0.01 | 0.042 | -0.095 | -0.073 | 0.044 | 0.068 | -0.006 | 0.019 | 0.019
CHD3 isoform 3 (UniProt Q12873) | 0.003 | -0.074 | 0.015 | 0.006 | 0.02 | 0.029 | 0.085 | 0.047 | 0.01 | -0.014 | -0.022 | -0.02 | 0.009 | 0.014 | -0.022 | -0.013 | -0.002 | 0.028 | -0.047 | 0.033
BCAR1 isoform 6 (UniProt P56945) | 0.074 | -0.009 | 0.009 | -0.032 | 0.012 | 0.018 | 0.014 | 0.009 | 0.08 | 0.065 | -0.044 | 0.003 | 0.003 | 0.071 | 0.008 | -0.113 | 0.01 | -0.039 | -0.073 | -0.104
BAG4 (UniProt O95429) | 0.04 | -0.096 | -0.01 | -0.001 | 0.023 | -0.032 | 0.005 | -0.023 | 0.003 | 0.039 | 0.013 | -0.174 | 0.06 | -0.056 | 0.043 | 0.102 | 0.011 | -0.043 | -0.002 | 0.004
CASC4 (UniProt Q6P4E1) | -0.03 | 0.054 | 0.011 | -0.064 | -0.044 | 0.128 | -0.012 | 0.035 | -0.004 | 0.086 | -0.038 | 0.069 | 0.019 | -0.088 | 0.051 | 0.016 | 0.067 | 0.057 | -0.045 | 0.02
ATRIP (UniProt Q8WXE1) | 0.012 | -0.105 | -0.074 | -0.114 | -0.141 | 0.068 | -0.061 | 0.016 | 0.03 | 0.026 | -0.046 | 0.187 | 0.012 | -0.034 | -0.016 | -0.056 | 0.097 | 0.001 | -0.035 | 0.006
CBFA2T3 (UniProt O75081) | -0.039 | -0.131 | 0.028 | 0.004 | 0.051 | 0.056 | 0.037 | 0.031 | -0.042 | 0.018 | 0.041 | -0.038 | 0.013 | 0.017 | 0.006 | -0.001 | -0.014 | 0.007 | -0.007 | 0.05
CDC16 (UniProt Q13042) | 0.012 | -0.1 | 0.002 | -0.024 | -0.097 | 0.032 | -0.133 | -0.008 | -0.037 | 0.017 | 0.016 | 0 | 0.009 | 0.047 | 0.011 | -0.095 | 0.06 | 0.014 | -0.039 | -0.057
ATP6V1B1 (UniProt P15313) | -0.118 | 0.095 | 0.018 | -0.005 | 0.031 | -0.032 | 0.017 | 0.023 | 0.009 | -0.033 | -0.028 | -0.028 | -0.035 | -0.232 | -0.001 | 0.099 | 0 | 0.042 | -0.044 | 0.129
CAPNS1 (UniProt P04632) | 0.021 | -0.022 | 0.032 | 0.027 | -0.005 | 0.022 | -0.129 | -0.012 | -0.051 | -0.062 | 0.064 | 0.024 | 0.047 | -0.21 | -0.015 | 0.15 | -0.042 | 0.079 | 0.016 | 0.005
CCNY (UniProt Q8ND76) | 0.001 | -0.139 | -0.015 | 0.011 | 0.04 | 0.023 | -0.085 | 0.037 | 0.008 | -0.091 | -0.061 | -0.044 | -0.035 | -0.094 | -0.057 | 0.081 | 0.056 | 0.033 | -0.073 | 0.054
C19orf54 (UniProt Q5BKX5) | -0.032 | 0.004 | 0.048 | -0.039 | 0.023 | 0.024 | 0.151 | -0.099 | 0.069 | 0.08 | -0.003 | -0.089 | -0.019 | -0.011 | -0.076 | -0.046 | -0.008 | -0.036 | -0.01 | 0.027
CASP9 (UniProt P55211) | -0.01 | -0.043 | -0.021 | 0.039 | -0.014 | 0.023 | -0.077 | 0.014 | 0.017 | 0.052 | 0.003 | 0.011 | -0.047 | -0.036 | 0.036 | -0.027 | 0.017 | 0.009 | -0.069 | 0.082
CHCHD1 (UniProt Q96BP2) | 0.494 | 0.046 | 0.028 | -0.033 | 0.087 | -0.018 | -0.042 | 0.003 | 0.023 | 0.228 | 0.025 | 0.001 | -0.069 | 1.33 (active) | 0.052 | -0.314 | -0.016 | 0.039 | 0.003 | -0.35 (active)
